From PubChem BioAssay (Tox21)
Where “and” joins values, the source holds several entries; their conditions need not be identical. Equal values may be shown once. Results filed as inconclusive are left out. Calls of active or inactive are those of the source. Unless noted, calls follow the shape of the dose curve; as a rule, active = well fitted curve in the direction sought with a large enough effect in the repeat runs; inconclusive = weak or mixed curves; inactive = no such curve, though single readings can be large; an effect the other way counts as inactive or inconclusive.

Columns and labels:
[1] = qHTS assay for small molecule agonists of the p53 signaling pathway (AID 651631; calls by dose curve; also: nearly all actives have a fitted effect of over 15% in size)
How it was run: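 Agonist mode screen using a stably integrated beta-lactamase gene under p53 response elements in HCT-116 cells. Compound exposure lasts 16 h at 37 °C; fluorescence intensity is measured following 2 h FRET substrate loading.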

[2] = qHTS assay for small molecules that induce genotoxicity in human embryonic kidney cells expressing luciferase-tagged ATAD5 (AID 651632); also: nearly all actives have a fitted effect of over 15% in size
How it was run: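 Luminescence read-out: after 16 hr compound exposure at 37C, ATAD5-luciferase HEK293T cells received Amplite, 30 min RT, then CCD imaging. A rise in signal marks genotoxic stress.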

[3] = qHTS assay for small molecule agonists of the p53 signaling pathway - cell viability (AID 651633; calls by dose curve; also: nearly all actives have a fitted effect of over 30% in size; also: potency is read from the fitted curve at half-maximal effect)
How it was run: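 p53RE-bla cells were treated with compound for 16 hours at 37 C. Cytotoxicity was then measured as CellTiter-Glo luminescence after 30 min at room temperature.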

[4] = qHTS assay for small molecules that induce genotoxicity in human embryonic kidney cells expressing luciferase-tagged ATAD5 - cell viability (AID 651634; calls by dose curve; also: nearly all actives have a fitted effect of over 25% in size)
How it was run: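 HEK293T ATAD5-luc cells, 2,000/well; compound 15.5 hr, 37C/5% CO2; CellTiter-Fluor 30 min, 37C; fluorescence read.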

[5] = qHTS assay for small molecule disruptors of the mitochondrial membrane potential - cell viability (AID 720634; calls by dose curve; also: nearly all actives have a fitted effect of over 20% in size; also: potency is read from the fitted curve at half-maximal effect)
How it was run: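 Luminescence from CellTiter-Glo (ATP content) gave viability in HepG2 cells, read in the same wells as the MMP dye assay after 1 hr compound exposure at 37 C.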

[6] = qHTS assay for small molecule disruptors of the mitochondrial membrane potential (AID 720635); also: potency is read from the fitted curve at half-maximal effect
How it was run: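 HepG2 cells exposed to compound 1 hr at 37C, then Mito-MPS dye 30 min. Ratio read of aggregate (540/590 nm) versus monomer (490/535 nm) fluorescence.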

[7] = qHTS assay to test for compound auto fluorescence at 590 nm (red) in HepG2 cells (AID 720674)
How it was run: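 Seeding: 2,000 HepG2 cells/well, MEM/10% FBS, overnight 37 C. Dosing: compound vs DMSO. Incubation: 1 hr, 37 C, 5% CO2. Read: fluorescence 540 ex/590 em, Rose Bengal sodium as red reference.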

[8] = qHTS assay to test for compound auto fluorescence at 535 nm (green) in HepG2 cells (AID 720675)
[9] = qHTS assay to test for compound auto fluorescence at 535 nm (green) in HEK293 cells (AID 720680)
[10] = qHTS assay to test for compound auto fluorescence at 460 nm (blue) in HEK293 cell free culture (AID 720681)
How it was run: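 Compounds were added to cell-free DMEM with 10% FBS and fluorescence read directly. The blue channel used 405 nm excitation and 460 nm emission, with triamterene as the reference fluorophore.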

[11] = qHTS assay to test for compound auto fluorescence at 535 nm (green) in HEK293 cell free culture (AID 720682)
How it was run: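 No cells present: wells hold DMEM supplemented with 10% FBS, into which compound or vehicle is pinned. Green emission is then recorded (485 nm excitation, 535 nm emission) and scaled to fluorescein.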

[12] = qHTS assay to test for compound auto fluorescence at 590 nm (red) in HEK293 cell free culture (AID 720683)
How it was run: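 Cell-free wells of DMEM with 10% FBS received compound, and intrinsic fluorescence was read at excitation/emission 540/590 nm. Values expressed as equivalence to Rose Bengal sodium.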

[13] = qHTS assay to test for compound auto fluorescence at 590 nm (red) in HepG2 cell free culture (AID 720684)
How it was run: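 Rose Bengal sodium served as the reference for red signal. Test compounds were dispensed into serum-containing MEM (10% FBS) without cells, and plates were read at 540/590 nm.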

[14] = qHTS assay to test for compound auto fluorescence at 460 nm (blue) in HepG2 cell free culture (AID 720685)
How it was run: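 Cell-free plates of MEM plus 10% FBS received 23 nL compound or DMSO vehicle; blue-channel (405/460 nm) intensity scored against triamterene as reference fluorophore.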

[15] = qHTS assay to test for compound auto fluorescence at 535 nm (green) in HepG2 cell free culture (AID 720686)
[16] = qHTS assay to test for compound auto fluorescence at 460 nm (blue) in HepG2 cells (AID 720687)
How it was run: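 HepG2 cells in MEM with 10% FBS, attached overnight at 37 C, were exposed to compound or DMSO for 1 hr at 37 C, 5% CO2. Blue fluorescence was read at 405/460 nm, with triamterene as reference fluorophore.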

[17] = biological target: Glucocorticoid receptor (Homo sapiens) (UniProt P04150); experiment: qHTS assay to identify small molecule agonists of the glucocorticoid receptor (GR) signaling pathway (AID 720691; active = well fitted activation curve with a large enough effect in the signal ratio in the repeat runs, not every such curve was filed as active; the % refers to the signal ratio); conditions: GR-bla HeLa, beta-lactamase reporter ratio, 18 h; activation: at 62.4 µM (top of the series)
Sequence of Glucocorticoid receptor (Homo sapiens) (P04150 whole entry, looked up): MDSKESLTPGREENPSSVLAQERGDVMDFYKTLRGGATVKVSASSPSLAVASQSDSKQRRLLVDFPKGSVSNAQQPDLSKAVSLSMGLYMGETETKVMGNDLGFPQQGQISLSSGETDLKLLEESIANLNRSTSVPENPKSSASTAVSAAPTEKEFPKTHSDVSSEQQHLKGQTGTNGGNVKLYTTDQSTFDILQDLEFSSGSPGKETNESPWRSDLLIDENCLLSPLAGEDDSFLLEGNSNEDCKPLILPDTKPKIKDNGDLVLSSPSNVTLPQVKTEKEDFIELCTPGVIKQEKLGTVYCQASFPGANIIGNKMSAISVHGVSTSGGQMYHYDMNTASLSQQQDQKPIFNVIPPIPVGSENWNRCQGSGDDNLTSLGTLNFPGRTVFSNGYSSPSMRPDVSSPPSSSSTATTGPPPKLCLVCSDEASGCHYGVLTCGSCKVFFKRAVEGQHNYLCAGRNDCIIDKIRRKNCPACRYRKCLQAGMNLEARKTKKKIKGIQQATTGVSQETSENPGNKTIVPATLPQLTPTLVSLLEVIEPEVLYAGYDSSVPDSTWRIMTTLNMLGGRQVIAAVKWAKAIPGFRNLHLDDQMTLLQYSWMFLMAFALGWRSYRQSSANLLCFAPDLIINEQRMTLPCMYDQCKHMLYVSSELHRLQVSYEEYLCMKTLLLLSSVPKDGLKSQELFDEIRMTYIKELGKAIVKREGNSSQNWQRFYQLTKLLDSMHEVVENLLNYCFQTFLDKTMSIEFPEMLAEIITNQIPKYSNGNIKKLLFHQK
How it was run: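 HeLa GR-bla reporter line; cells pre-incubated 4 h, compound in DMSO 18 h at 37 C; LiveBLAzer B/G FRET substrate 2 h RT; fluorescence intensity read-out.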

[18] = biological target: Glucocorticoid receptor (Homo sapiens) (UniProt P04150); experiment: qHTS assay to identify small molecule antagonists of the glucocorticoid receptor (GR) signaling pathway (AID 720692; active = well fitted inhibition curve with a large enough effect in the signal ratio in the repeat runs, not every such curve was filed as active; the % refers to the signal ratio; also: potency is read from the fitted curve at half-maximal effect)
How it was run: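 Read-out: beta-lactamase FRET substrate fluorescence, 2 h at room temperature, in HeLa cells stably carrying a GRE-driven bla reporter. Compounds were co-incubated with 5 nM dexamethasone agonist (final) for 18 h at 37 C.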

[19] = qHTS assay to test for compound auto fluorescence at 590 nm (red) in HEK293 cells (AID 720679)
How it was run: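 Red channel, Ex/Em 540/590nm; signal expressed as equivalency to Rose Bengal sodium. HEK293, 2,000 cells/well, 10% dialyzed FBS; 23 nL compound pinned after 4-5 hr attachment; overnight 37C/5% CO2 before reading.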

[20] = qHTS assay to test for compound auto fluorescence at 460 nm (blue) in HEK293 cells (AID 720678)
How it was run: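 Blue read-out at excitation 405 nm and emission 460 nm follows overnight compound exposure of HEK293 cells at 37C in 5% CO2. Activity is given as auto fluorescence equivalency to triamterene.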

Measured: Potency

CCCC(C)=O
not listed: [19] | [20]
inactive: all other assays above

CCCCCCCCCCCCOCCO
not listed: [1] | [6] | [18] | [19] | [20]
inactive: all other assays above

Cc1occc(=O)c1O
not listed: [1] | [17] | [18] | [20]
inactive: all other assays above

Cc1cccnc1
not listed: [1] | [17] | [18] | [19]
inactive: all other assays above

CC(c1cc2ccccc2s1)N(O)C(N)=O (centres undefined)
active: [5] 27.3 µM
not listed: [1] | [3] | [19]
inactive: all other assays above

O=C(O)CCCCCCCCCCC(=O)O
not listed: [1] | [20]
inactive: all other assays above

CCCCC(CC)COC(=O)C(C#N)=C(c1ccccc1)c1ccccc1 (centres undefined)
active: [5] 15.4 µM | [6] 27.3 µM
not listed: [1]
inactive: all other assays above

CCCCCC1=CCCC1=O
not listed: [1]
inactive: all other assays above

C#C[C@]1(O)CC[C@H]2[C@@H]3CCC4=CC(=O)CC[C@@H]4[C@H]3CC[C@@]21C
not listed: [1] | [3] | [18]
inactive: all other assays above

CC[C@H](C)C(=O)O[C@H]1C[C@@H](C)C=C2C=C[C@H](C)[C@H](CC[C@@H]3C[C@@H](O)CC(=O)O3)[C@H]21
active: [3] 29.8 µM and 69.6 µM | [6] 18.8 µM and 62 µM and 60.8 µM | [18] 21.3 µM
not listed: [1] | [17] | [20]
inactive: all other assays above

NNc1nncc2ccccc12
not listed: [2] | [4] | [6]
inactive: all other assays above

CCc1ccc(CCOc2ccc(CC3SC(=O)NC3=O)cc2)nc1 (centres undefined)
not listed: [1] | [6] | [18] | [20]
inactive: all other assays above

CCCCCC/C(C=O)=C\c1ccccc1
not listed: [1]
inactive: all other assays above
